# Measured values as given in PubChem BioAssay AID1626 (SRMLSC, 2009).
# The campaign covered roughly 220,000 compounds. About 2,000 (0.91%) were called active. Roughly 2% stayed inconclusive and do not appear here. The list is a sample of the results. Entries with a potency or affinity are not part of this list. Unmarked numbers belong to inactive results. No stated cut-off is given here; in the data, inconclusive means inhibition above about 80% without an active follow-up result; inactive means below that; test concentration not stated here.
# Experiment: M. tuberculosis H37Rv growth inhibitors, H37Rv strain (AID 1626);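 further: bacteria incubated seven days before Alamar blue readout; 0% = bacteria only wells and 100% = bacteria with antibiotic wells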
# Conditions: stronger effect = higher value, concentration not given here
row,Compound,inhibition [%]
1,O=C(c1cnc(N2CCN(c3ncccn3)CC2)c2ccccc12)N1CCN(c2ccccn2)CC1,1.07
2,CC(C)NC(=O)c1cnc(N2CCN(c3ccccn3)CC2)c2ccccc12,6.14
3,O=C(Nc1ccc(C(F)(F)F)cc1)c1cnc(N2CCN(c3ccccn3)CC2)c2ccccc12,65.3
4,O=C(NN1C(=O)C2C3C=CC(O3)C2C1=O)c1cccc(Br)c1 (configuration not stated),5.77
5,Cc1c(C(=O)NCC2CCCO2)cccc1[N+](=O)[O-] (configuration not stated),2.82
6,O=C(NCc1cccc(C(F)(F)F)c1)C1CCN(c2ncccn2)CC1,-1.47
7,O=C(O)CCc1nc2ccccc2n(CCc2ccccc2)c1=O,-8.81
8,O=C(C1CC(c2ccc(F)cc2)=NO1)N1CCc2ccccc2C1 (configuration not stated),-0.85
9,O=C(c1cccc(F)c1)N1CCN(C(=O)c2nn3cccnc3c2Cl)CC1,0.18
10,O=C(c1ccc(F)cc1)C1CCN(C(=O)c2ccncc2)CC1,-7.5
11,O=C(/C=N/O)Nc1ccc2sc3ccccc3c2c1,50.4
12,N#Cc1c2n(c3c(=O)n(CC(=O)c4ccc(Br)cc4)cnc13)CCCC2,1.64
13,CC(C)CCN1CCN(Cc2nc(-c3ccccc3)cs2)CC1CCO (configuration not stated),4.13
14,O=C(CSc1ncnc2nc[nH]c12)c1ccc([N+](=O)[O-])cc1,-0.96
15,Cn1cnc([N+](=O)[O-])c1Sc1ncnc2nc[nH]c12,7.31
16,COc1cc(/C=N/NC(=O)c2cncc(Br)c2)ccc1OC(=O)c1ccc2c(c1)OCO2,-4.21
17,COc1cccc(CC2(CO)CCCN(Cc3ccc(C)s3)C2)c1 (configuration not stated),4
18,COc1cccc(CC2(CO)CCCN(Cc3cc4ccccc4[nH]3)C2)c1 (configuration not stated),9.65
19,OCC1(CCOc2ccccc2)CCN(CC2=Cc3cc(Cl)ccc3OC2)CC1,6.89
20,COc1ccc2[nH]c(CN3CCC(CO)(CCOc4ccccc4)CC3)c(C)c2c1,-2.25
21,COc1cc(OC)cc(C(=O)NCC(=O)OCC(=O)N2c3ccccc3NC(=O)C2(C)C)c1,-1.81
22,COc1ccc(CN2CCN(CCCc3ccccc3)CC2)c(OC)c1,1.06
23,COc1cccc(C2C(C(=O)c3cc4cccc(OC)c4o3)=C(O)C(=O)N2c2cc(C)on2)c1OC (configuration not stated),-9.58
24,COc1cc2c(cc1OC)C(C)N(C(=O)c1cc3ccccc3o1)CC2 (configuration not stated),3.79

row,Compound,inhibition [%]
1,Cc1cc(=O)oc2cc(OCC(=O)Nc3ccc(S(=O)(=O)N(C)C)cc3)ccc12,-9.04
2,O=C(Nc1ccc(F)cc1)N1CCN(c2nc3ccccc3s2)CC1,6.46
3,O=C(Nc1ccccc1)N1CCN(c2nc3ccccc3s2)CC1,-10
4,CC(=O)Cc1nsc(NC(=O)c2ccc(-c3ccc(Cl)cc3Cl)o2)n1,-7.01
5,Cc1ccc(OCC(=O)N(Cc2cccs2)C2CCS(=O)(=O)C2)cc1C (configuration not stated),1.52
6,CC(C)C1OC(c2cccc(NC(=O)c3cccs3)c2)OCC1(C)C (configuration not stated),3.13
7,CCCCOc1ccc(CSCCN=C(N)N)cc1,10.7
8,Nc1c(C(=O)NCc2ccc(F)cc2)c2nc3ccccc3nc2n1CCCN1CCOCC1,14.5
9,COc1ccc(CCNC(=O)c2c(N)n(CCN3CCOCC3)c3nc4ccccc4nc23)cc1OC,20.2
10,Nc1c(C(=O)NCCN2CCOCC2)c2nc3ccccc3nc2n1Cc1ccccc1,13.8
11,CCCCCn1c(N)c(C(=O)NCCN2CCOCC2)c2nc3ccccc3nc21,27.3
12,COc1ccc(CNC(=O)c2c(N)n(CCCN3CCOCC3)c3nc4ccccc4nc23)cc1,16.6
13,Nc1c(C(=O)NCCN2CCOCC2)c2nc3ccccc3nc2n1CCc1ccccc1,34.9
14,CS(=O)(=O)c1ccc(C(=O)OCC(=O)NC23CC4CC(CC(C4)C2)C3)cc1[N+](=O)[O-],6.01
15,Cc1c(N=C2SCC(=O)N2/N=C\c2ccc(Br)cc2)c(=O)n(-c2ccccc2)n1C,2.9
16,Cn1c(N)c(C(=O)COC(=O)CCCc2nc3ccccc3s2)c(=O)n(C)c1=O,3.44
17,COc1cc(C(=O)NCCc2ccc(S(=O)(=O)N3CCCC3)cc2)cc(OC)c1OC,-6.26
18,CCCC1(C(=O)OCC)NC(c2ccc(O)cc2)C2C(=O)N(c3ccc4c(c3)OCCO4)C(=O)C21 (configuration not stated),11.1
19,COc1cccc(NC(=O)NC2CCCc3ccccc32)c1 (configuration not stated),0.07
20,O=C(O)CSc1c2c(nc3cc(C(=O)NCCN4CCOCC4)ccc13)CCC2,-7.4
21,O=C(NCCCN1CCOCC1)c1ccc(CS(=O)(=O)Cc2ccc(Cl)cc2)o1,2.9
22,O=c1oc2ccccc2c(Nc2ccccc2)c1[N+](=O)[O-],-3.06
23,Cc1ccc(Nc2c([N+](=O)[O-])c(=O)oc3ccccc23)cc1C,60.5
